# In PubChem BioAssay AID2278 (National Center for Advancing Translational Sciences (NCATS), 2010):
# Results filed as inconclusive are left out. Unmarked numbers belong to inactive results. Calls of active or inactive are those of the source. Calls come from the whole dose curve; as a rule, active = well fitted curve in the direction sought with a large enough effect; inconclusive = small, poorly fitted or top-dose-only effect, or another doubt; inactive = no such curve, though single readings can be large or run the other way.
# Target: Group 10 secretory phospholipase A2 (Mus musculus) (UniProt Q9QXX3)
# Sequence (Q9QXX3 whole entry, looked up): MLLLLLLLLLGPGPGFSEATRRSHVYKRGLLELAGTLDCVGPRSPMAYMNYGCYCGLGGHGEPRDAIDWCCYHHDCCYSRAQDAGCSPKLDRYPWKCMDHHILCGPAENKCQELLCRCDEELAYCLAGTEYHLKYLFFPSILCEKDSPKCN
# Test: Secondary Assay for Inhibitors of Ubiquitin-specific Protease USP2a: PLA2 Counterscreen
# Conditions: purified murine PLA2, NBD C6-HPC fluorescence; series mostly up to 57.5 µM; activity change, negative = inhibition: at the top concentration
# From the text: NIH Molecular Libraries Screening Centers Network [MLSCN] NIH Chemical Genomics Center [NCGC] MLSCN Grant: XO1-MH079852-01 PI Name: Nicholson, Ben. Progenra Inc, Malvern, PA NCGC Assay Overview: Homeostasis of cellular proteins is maintained through a combination of synthesis and degradation. The pathway that accounts for the majority of protein degradation is the ubiquitin-proteasomal pathway. Ubiquitin (Ub) is highly conserved in all cells and the generation of a multi-Ub chain typically targets proteins for degradation by the proteasome. However, ubiquitination is highly reversible and dynamic. Deubiquitination, the reverse process, is catalyzed through the action of enzymes referred to as isopeptidases or deubiquitinating enzymes (DUBs). This group of enzymes is collectively responsible for maintaining adequate pools of free ubiquitin and regulating the ubiquitination status of cellular proteins. The class of DUBs referred to as the ubiquitin-specific proteases (USP) family functions endoproteolytically to cleave Ub chains from a wide range of protein substrates. USP2a deubiquitinates fatty acid synthase (FASN) which has recently been identified as an emerging oncology target. To identify inhibitors of USP2a a cell-free assay was employed. This is assay is a counterscreen used for the for the USP2a-PLA2 coupled assay. In this assay the murine PLA2 reporter enzyme is screened alone using NBD C6-HPC (Invitrogen) as a fluorogenic substrate.
# NCGC Assay Protocol Summary: The assay buffer, prepared fresh at the day of the assay, contains 20mM Tris-HCl pH 8.0, 2mM CaCl2, 2mM beta-mercaptoethanol, 0.1% DMSO. 3ul of 10nM (5nM final) free PLA2, which is stored on ice, is dispensed into a medium-binding black solid Kalypsys 1,536 well plate using the Aurora BioRaptr. The assay plate is then pinned with 23nL compound with the Kalypsys pintool. The controls were pinned as follows: row 31 2M NEM and row 32 DMSO. Subsequently, 3uL 40uM (20uM final) NBD C6-HPC (stored on ice and protected from light) were dispensed into the plate using the BioRaptr dispenser. Plates were read immediately on an Envision (Perkin Elmer) plate reader using wavelengths of Ex 460nm /Em 535nm. Then, the assay plates were incubated for 2.5 hours and read again on the Envision using the same settings. Data were normalized to the to AC100 inhibition (NEM). Concentration-response curves were fitted to the normalized data and the concentration-response curves were then classified based on curve quality (r2), response magnitude and degree of measured activity. The time zero reading was used to flag fluorescence artifacts. Keywords: ubiquitination, deubiquitination, proteases, profluorescent, MLSMR, MLSCN, NIH Roadmap, qHTS, NCGC
SMILES,"activity change, negative = inhibition [%]",Potency
O=C(CSc1nc(=O)n(Cc2ccccn2)c2c1CCC2)Nc1ccccc1,13,–
CCOC(=O)C1CCCN(c2c(C(=O)c3ccc(C)cc3)cnc3ccc(OCC)cc23)C1 (stereo not given),-35.2,–
CCc1cccc(NC(=O)CSc2ncccc2C(=O)Oc2ccccc2Cl)c1,-4.88,–
CCCc1cc(=O)oc2c3c(ccc12)OCN(Cc1ccc(OC)cc1)C3,-28.7,–
COc1ccc(C(=O)/C=C/c2cn(CC(O)CN(CC(C)C)CC(C)C)c3ccccc23)cc1OC (stereo not given),-33.5,–
CCC(C)NC(=O)CSc1nc2cc3c(cc2c(=O)n1Cc1ccc(C(=O)NCCc2ccc(OC)c(OC)c2)cc1)OCO3 (stereo not given),1.89,–
COC(=O)c1c(NC(=O)CS(=O)(=O)c2ccc(C)cc2)sc2c1CCCCC2,8.66,–
CCC(=O)C1=C(c2ccc(OC)c(OC)c2)N(C(=O)CC)n2c(CC)nnc2S1,9.52,–
COc1ccc2c(c1)c1c(c(=O)n(-c3ccc(OC)c(OC)c3)c(=O)n1Cc1ccccc1C)n2C,-27.4,–
Cc1ccc2scc(N3CCN(c4cccc(C(F)(F)F)c4)CC3)c(=O)c2c1,5,–
CCCCn1c(SCC(=O)NCCCOC)nc2c(sc3ccccc32)c1=O,4.02,–
O=c1c(O)c(-c2cc(O)c(O)c(O)c2)oc2cc(O)cc(O)c12,11.3,–
CCCCCC(=O)N1c2ccccc2C(C)(c2ccccc2)CC1(C)C (stereo not given),-32.1,–
CC(=O)Nc1ccc(NC(=O)Cn2nc(C(=O)Nc3ccc(C)cc3)ccc2=O)cc1,9.94,–
O=C(CSc1nc2ccsc2c(=O)n1-c1ccc(Br)cc1)NCc1ccccc1,-5.48,–
O=C(CCS(=O)(=O)c1ccccc1)N(Cc1cccnc1)c1nc2c(Cl)cccc2s1,8.8,–
COc1ccc(C2C=C(c3ccc(Br)cc3)Nc3nnnn32)c(OC)c1 (stereo not given),6.25,–
COc1ccc(C2=CC(c3cccc(C)c3)n3nnnc3N2)cc1 (stereo not given),-30.1,–
Oc1c(C(Nc2ccccn2)c2ccccc2F)ccc2cccnc12 (stereo not given),8.56,–
Cc1c(C(=O)N(C)C)sc2c1c(=O)n(-c1ccc(Cl)c(Cl)c1)c(=O)n2CC(=O)Nc1ccc(Br)cc1F,-22.1,–
COc1ccc(Cl)cc1NC(=O)CSc1nc(=O)[nH]c2c1CCC2,8.64,–
Cc1ccc([C@H]2Nc3ccc(S(=O)(=O)Nc4cccc(Cl)c4C)cc3[C@H]3C=CC[C@H]32)cc1,-20.1,–
Cc1nnc(SCC(=O)NCc2ccccc2F)c2nn(-c3ccc(Cl)cc3)c(C)c12,6.11,–
Cc1cc(C)cc(NC(=O)c2sc3nc4n(c(=O)c3c2C)N=C(c2ccccc2)CS4)c1,–,20 µM (active)
Cc1nn(C(=O)c2cccc([N+](=O)[O-])c2C)c(C)c1S(=O)(=O)N1CCCCCC1,-15.4,–
CCOc1ccc(C2=C(C(C)=O)Sc3nnc(C)n3N2C(C)=O)cc1,9.3,–
Cc1cc(C)c2nc(N(Cc3cccnc3)C(=O)CCS(=O)(=O)c3ccccc3)sc2c1,6.88,–
Cc1ccc(-n2nc3c(=O)n(CCCC(=O)NCCc4ccccc4Cl)nc(C)c3c2C)cc1,-24,–
CCc1ccc(C(=O)c2c(N)c(-c3nc(-c4ccc5c(c4)OCO5)cs3)c3ccccn23)cc1,-25.3,–
COc1cc(C2C(C(=O)Nc3ccccc3C)=C(C)Nc3nc(SCc4cc(C)ccc4C)nn32)ccc1O (stereo not given),15.6,–
